Some test systems named below: NCI-H23 lung; NCI-H226 lung; NCI-H322M lung; HOP-62 NSCLC; NCI-H460 lung; HOP-92 NSCLC; NCI-H522 lung; A549/ATCC NSCLC; 786-0 renal; COLO 205 colon; DU-145 prostate; K-562 leukemia; MALME-3M melanoma; MDA-MB-231 breast; RXF 393 renal; SF-268 CNS; SF-295 CNS; SF-539 CNS; UACC-257 melanoma; M14 melanoma.
What all share (assay): NCI-60 one-dose screen, 48 h (100 = growth as untreated, 0 = no growth, -100 = all killed)
Common to all, as to details: 10 µM unless noted

8 compounds from PubChem BioAssay (NCI) can be followed below.

Structures are written as SMILES. The panel holds about 83,000 compounds, 20% with a hit somewhere; the sample as a whole holds those more often.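 Single-dose data. Exposure time 48 hours. Values below 10 considered active.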 Unmarked numbers belong to inactive results. Active and inactive are the calls of the source.

`COc1cc(OCc2cccc(Br)c2C)cc(OC)c1C=O`: the growth with NCI-H23 lung was 75.7%; in the test with NCI-H226 lung, 29.3%; in the test on NCI-H322M lung, 92.6%; with HOP-62 NSCLC, 93.5%; in the test with NCI-H460 lung, 75.8%; in the test on HOP-92 NSCLC it was 90.6%. Besides, the growth in the test with NCI-H522 lung is 62%; in the test with A549/ATCC NSCLC, 76.5%; in the test on 786-0 renal it was 79.4%; with COLO 205 colon it was 93.4%; in the test on DU-145 prostate, 91.3%; in the test on K-562 leukemia, 67%. Besides, the growth in the test on MALME-3M melanoma is 114%; in the test with MDA-MB-231 breast it was 95.2%; in the test on RXF 393 renal, 75.1%; with SF-268 CNS, 91.9%; in the test with SF-295 CNS, 86.7%; in the test with SF-539 CNS, 91.9%. Besides, the growth was 83% in the test with UACC-257 melanoma and 90.9% in the test with M14 melanoma.
Consider `CCN(CC)S(=O)(=O)c1ccc(S(=O)(=O)N2CCC[C@@H](C(=O)N3CCN(c4nc(C(C)C)no4)CC3)C2)cc1`, for which the growth in the test on NCI-H23 lung was 50%; in the test on NCI-H226 lung, 82.1%; in the test on NCI-H322M lung, 88.7%; in the test with HOP-62 NSCLC, 66.8%; in the test on NCI-H460 lung, 70.8%; in the test with HOP-92 NSCLC it was 77.1%. The growth in the test with NCI-H522 lung is 60.2%; in the test with A549/ATCC NSCLC, 67.1%; in the test with 786-0 renal it was 89.6%; in the test on COLO 205 colon, 102%; with DU-145 prostate, 62.6%; in the test on K-562 leukemia, 30.9%. Further, the growth in the test with MALME-3M melanoma is 85.3%; with MDA-MB-231 breast, 81.3%; in the test with RXF 393 renal, 64.5%; in the test with SF-268 CNS, 69%; with SF-295 CNS it was 52.8%; with SF-539 CNS, 74.3%. Also, the growth with UACC-257 melanoma is 45.1%; in the test with M14 melanoma, 78.8%.
Turning to `O=C1NC2(Nc3ccccc31)C(=O)Nc1c(Cl)cc(Cl)cc12` (stereo not given), the growth with NCI-H23 lung is 104%; in the test with NCI-H226 lung, 93.8%; with NCI-H322M lung, 110%; with HOP-62 NSCLC it was 84.7%; with NCI-H460 lung, 102%; with HOP-92 NSCLC, 106%. Moreover, the growth in the test with NCI-H522 lung was 103%; in the test with A549/ATCC NSCLC it was 110%; in the test on 786-0 renal, 103%; with COLO 205 colon, 119%; with DU-145 prostate, 117%; with K-562 leukemia it was 99.4%. Also, the growth with MALME-3M melanoma was 102%; in the test with MDA-MB-231 breast it was 94.9%; in the test on RXF 393 renal it was 115%; in the test on SF-268 CNS, 96.8%; in the test on SF-295 CNS, 101%; with SF-539 CNS, 100%. Also, the results for the growth in the test with UACC-257 melanoma and with M14 melanoma were 110% and 101%, respectively.
For `Nc1nc(N)c(-c2ccc(Cl)c(Cl)c2)c(CBr)n1`, the growth was 78.3% in the test on NCI-H23 lung; 93.3% with NCI-H226 lung; 78.4% in the test with NCI-H322M lung; 102% in the test with HOP-62 NSCLC; 25.7% in the test with NCI-H460 lung; 99% with HOP-92 NSCLC. For the same compound, the growth was 9.79% (active) in the test with NCI-H522 lung; 27% in the test with A549/ATCC NSCLC; 52% with 786-0 renal; 76.6% with COLO 205 colon; 83.2% in the test with DU-145 prostate; 36.8% in the test with K-562 leukemia. Further, the growth with MALME-3M melanoma was 89%; with MDA-MB-231 breast, 82.2%; in the test with RXF 393 renal, 90.6%; with SF-268 CNS, 94%; with SF-295 CNS, 55.7%; with SF-539 CNS, 65.4%. The growth in the test with UACC-257 melanoma was 68.5%; in the test on M14 melanoma it was 50.5%.
In the case of `CCOC(=O)Cc1cnc(N/N=C(\C)c2cc3ccccc3o2)s1`, the growth is 86.5% with NCI-H23 lung; 80.5% in the test with NCI-H226 lung; 93.6% in the test on NCI-H322M lung; 68% in the test on HOP-62 NSCLC; 94.4% in the test with NCI-H460 lung; 86.9% in the test with HOP-92 NSCLC. The growth in the test with NCI-H522 lung is 42%; with A549/ATCC NSCLC it was 91.5%; with 786-0 renal, 97.3%; in the test on COLO 205 colon, 108%; with DU-145 prostate, 113%; in the test on K-562 leukemia, 98.5%. Besides, the growth is 91.8% in the test on MALME-3M melanoma; 91.4% in the test with MDA-MB-231 breast; 107% in the test with RXF 393 renal; 98.8% in the test on SF-268 CNS; 104% in the test on SF-295 CNS; 107% with SF-539 CNS. In addition, the growth with UACC-257 melanoma and with M14 melanoma was 98.2% throughout.
Consider `CCc1ncnc2c1ccn2C(C)c1ccc(OC)c(F)c1` (stereo not given), for which the growth in the test on NCI-H23 lung was 38.9%; in the test with NCI-H226 lung, 77.2%; in the test with NCI-H322M lung it was 79.7%; in the test on HOP-62 NSCLC it was 41.3%; in the test on NCI-H460 lung, 30.8%; with HOP-92 NSCLC, 43.2%. Moreover, the growth in the test with NCI-H522 lung is 43.3%; in the test on A549/ATCC NSCLC, 41.1%; in the test on 786-0 renal, 74.9%; in the test with COLO 205 colon, 26.3%; with DU-145 prostate it was 82.3%; with K-562 leukemia it was 11.5%. Moreover, the growth with MALME-3M melanoma was 74.9%; in the test with MDA-MB-231 breast, 56.7%; with RXF 393 renal it was 76.5%; with SF-268 CNS it was 63.2%; with SF-295 CNS, 36%; with SF-539 CNS, 70.6%. The figures for the growth in the test with UACC-257 melanoma and with M14 melanoma were 40% and 36.3%, respectively.
As for `C=C(C)[C@@H]1CC[C@]2(C(=O)O)CC[C@]3(C)[C@H](CC[C@@H]4[C@@]5(C)CCC(NC(=O)c6cccc(OC(C)=O)c6OC(C)=O)C(C)(C)[C@@H]5CC[C@]43C)[C@@H]12` (stereo not given in full), the growth is 1.89% (active) in the test with NCI-H23 lung; -17.4% (active) in the test on NCI-H226 lung; 8.78% (active) with NCI-H322M lung; -14.6% (active) in the test on HOP-62 NSCLC; -39.4% (active) in the test on NCI-H460 lung; -11% (active) with HOP-92 NSCLC. The growth in the test with NCI-H522 lung is -11.4% (active); in the test with A549/ATCC NSCLC, -6.31% (active); in the test with 786-0 renal, -3.81% (active); in the test on COLO 205 colon, -11.3% (active); with DU-145 prostate it was 21.3%; in the test with K-562 leukemia, 10.7%. The growth is -4.37% (active) in the test on MALME-3M melanoma; 11.9% with MDA-MB-231 breast; -34.3% (active) with RXF 393 renal; 14.9% with SF-268 CNS; -29.6% (active) in the test with SF-295 CNS; -26.4% (active) with SF-539 CNS. The growth in the test on UACC-257 melanoma is 3.36% (active); in the test with M14 melanoma, -16.2% (active).
For the compound `CCSc1nc2scc(C)c2c(=O)[nH]1`, the growth in the test on NCI-H23 lung was 95.1%; in the test on NCI-H226 lung it was 99.2%; in the test on NCI-H322M lung it was 104%; with HOP-62 NSCLC, 106%; in the test on NCI-H460 lung, 102%; in the test on HOP-92 NSCLC, 101%. For the same compound, the growth in the test with NCI-H522 lung was 94.6%; in the test with A549/ATCC NSCLC it was 99.2%; in the test on 786-0 renal it was 94%; in the test with COLO 205 colon, 111%; in the test on DU-145 prostate it was 105%; in the test with K-562 leukemia, 99.9%. Moreover, the growth with MALME-3M melanoma was 106%; in the test on MDA-MB-231 breast it was 104%; with RXF 393 renal, 112%; in the test on SF-268 CNS it was 100%; in the test on SF-295 CNS, 99.2%; in the test with SF-539 CNS, 99.2%. Also, the growth with UACC-257 melanoma was 105%; in the test with M14 melanoma, 107%.
